JMJD2A Tudor: qHTS Assay for Inhibitors of JMJD2A-Tudor Domain; Potency, µM (titrated, usually from 114 µM), actives largely listed as inhibitors; 390,000 tested, 4.4% active; AlphaScreen JMJD2A-Tudor / H3K4me3 peptide binding; further: nearly all actives have a fitted effect of over 50% in size
G9a block: qHTS Assay for Inhibitors of Histone Lysine Methyltransferase G9a. AID 504332, 2011. Histone-lysine N-methyltransferase EHMT2 (Homo sapiens), Q96KQ7. Potency, µM (series often up to 102 µM), hits mostly inhibitors. 350,000 tested, 8.8% active. G9a H3K9 monomethylation, AlphaScreen, 2 h; further: nearly all actives have a fitted effect of over 75% in size
Target sequence (Q96KQ7 913-1193 limits assumed): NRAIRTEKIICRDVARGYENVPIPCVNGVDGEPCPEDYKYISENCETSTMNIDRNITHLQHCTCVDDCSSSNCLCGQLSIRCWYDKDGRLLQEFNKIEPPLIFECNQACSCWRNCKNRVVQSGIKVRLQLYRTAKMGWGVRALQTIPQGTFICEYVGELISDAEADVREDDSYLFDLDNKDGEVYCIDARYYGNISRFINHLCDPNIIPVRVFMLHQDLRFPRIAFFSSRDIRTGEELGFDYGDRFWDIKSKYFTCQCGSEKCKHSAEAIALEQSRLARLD
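Signal arises when biotinylated H3K9 peptide, once monomethylated, bridges streptavidin donor and antibody-captured acceptor beads. Enzyme at 20 nM was preincubated 15 min with test compounds; peptide 500 nM and SAM 20 uM then reacted for 2 h.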
BAZ2B inh: qHTS Assay for Inhibitors of BAZ2B; Potency, µM (titrated, usually from 114 µM), usual class: inhibitors; AID 504333, 2011; AlphaScreen BAZ2B-H3K14Ac peptide displacement; Bromodomain adjacent to zinc finger domain protein 2B (Homo sapiens), Q9UIF8; 360,000 tested, 4.4% active; further: nearly all actives have a fitted effect of over 60% in size
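In this displacement format the biotinylated H3(5-23) peptide acetylated at Lys14 serves as ligand at 50 nM, with BAZ2B at 50 nM in PBS pH 7.4 containing 0.01% Tween-20. Donor and acceptor beads are 10 ug/mL final.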
L3MBTL1 inh: qHTS Assay for the Inhibitors of L3MBTL1; 230,000 tested, 0.66% active; AID 485360, 2010; Potency, µM (highest dose often 57.1 µM), hits mostly inhibitors; AlphaScreen L3MBTL1–H3K9me1 peptide binding; further: nearly all actives have a fitted effect of over 60% in size
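First, the protein-peptide complex forms for 30 min at room temperature (L3MBTL1 50 nM, biotinylated H3K9me1 peptide 75 nM). Next, compounds are pin-transferred and incubated 30 min. Finally, AlphaScreen beads are added and read after 30 min.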
HP1b chromo inh: HTS for Inhibitors of HP1-beta Chromodomain Interactions with Methylated Histone Tails; AID 540317, 2011; Chromobox protein homolog 1 (Homo sapiens), P83916; AlphaScreen HP1-beta / biotin-H3K9me3 peptide binding; 390,000 tested, 0.56% active; Potency, µM (top dose mostly 114 µM), actives largely listed as inhibitors; further: nearly all actives have a fitted effect of over 70% in size
Target sequence (P83916 whole entry, looked up): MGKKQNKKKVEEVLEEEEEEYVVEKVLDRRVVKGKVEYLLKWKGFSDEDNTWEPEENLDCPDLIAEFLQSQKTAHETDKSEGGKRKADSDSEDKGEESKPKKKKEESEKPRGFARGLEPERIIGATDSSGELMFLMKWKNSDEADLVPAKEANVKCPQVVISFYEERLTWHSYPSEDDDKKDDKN
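Compound inhibition of the preformed complex between 50 nM HP1-beta and 50 nM biotinylated H3K9me3 peptide was read by AlphaScreen. Buffer was PBS pH 7.4 with 0.01% Tween-20. Incubations ran 30 min at room temperature, with 10 ug/mL donor/acceptor beads.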
Numbers stand for hits; [ ] = dose if it differs, or a comment. Sampled rows, rich in hits. Any-hit rate of the full collection: about 11%. The call rests on the fitted dose curve; in most records, active means well fitted inhibition curve with a large enough effect; inconclusive means small, poorly fitted or top-dose-only effect; inactive means no such curve, though single readings can be large or run the other way.

What do the screens show for `Cc1ccccc1Cn1c(=O)n(CCCCC(=O)NCc2ccccc2Cl)c(=O)c2ccccc21`?
JMJD2A Tudor: inactive; G9a block: inactive; BAZ2B inh: inactive; HP1b chromo inh: inactive

How did O=C(O)CN1C(=O)/C(=C2\SC(=S)N(C(Cc3ccccc3)C(=O)O)C2=O)c2ccccc21 (stereo unspecified) do in these assays?
JMJD2A Tudor: inactive; G9a block: 50µM; BAZ2B inh: 56µM; L3MBTL1 inh: inactive; HP1b chromo inh: inactive

Results for CCc1ccccc1NC(=O)Cn1nc2c3cc(F)ccc3n(Cc3cccc(C)c3)cc-2c1=O ?
JMJD2A Tudor: inactive; G9a block: inactive; BAZ2B inh: inactive; HP1b chromo inh: inactive

How did O=c1cc(-c2ccccc2)[nH]n1-c1ccc([N+](=O)[O-])cc1 do in these assays?
JMJD2A Tudor: 35µM; G9a block: inconclusive; BAZ2B inh: 45µM; L3MBTL1 inh: inactive; HP1b chromo inh: inconclusive

How did C=CCn1c(Oc2ccc(C=O)cc2OCC)nc2c1c(=O)n(C)c(=O)n2C do in these assays?
JMJD2A Tudor: inactive; G9a block: inactive; BAZ2B inh: inactive; HP1b chromo inh: inactive

Results for Cc1cc(C)cc(NC(=O)CSc2nc(N)c(NC(=O)c3cccs3)c(=O)[nH]2)c1 ?
JMJD2A Tudor: inactive; G9a block: 11µM; BAZ2B inh: inactive; L3MBTL1 inh: inactive; HP1b chromo inh: inactive

How did CN(C)c1ccc(-c2sc(Nc3ccccc3)n[n+]2-c2ccc(F)cc2)cc1 do in these assays?
JMJD2A Tudor: inconclusive; BAZ2B inh: inactive; L3MBTL1 inh: inactive; HP1b chromo inh: inactive

What do the screens show for `CCc1ccc(NCc2cc3cc4c(cc3n(CC(=O)Nc3ccccc3Cl)c2=O)OCO4)cc1`?
JMJD2A Tudor: inactive; G9a block: inconclusive; BAZ2B inh: inconclusive; HP1b chromo inh: inactive

Results for CCOC(=O)c1c(C)n(-c2ccccc2)c2ccc(OC(=O)c3ccccc3Cl)cc12 ?
JMJD2A Tudor: inactive; G9a block: inactive; BAZ2B inh: inactive; HP1b chromo inh: inactive

What do the screens show for `COc1ccc(C2=NN(C(=O)CSc3nc4ncc(Cl)cc4[nH]3)C(c3ccco3)C2)cc1` (stereo unspecified)?
JMJD2A Tudor: inactive; G9a block: 56.2µM; BAZ2B inh: inactive; L3MBTL1 inh: inactive; HP1b chromo inh: inactive

How did Nc1n[nH]c(N)c1N=Nc1ccc(Cl)cc1Cl do in these assays?
JMJD2A Tudor: 32µM; G9a block: inconclusive; BAZ2B inh: 32µM; L3MBTL1 inh: inactive; HP1b chromo inh: inactive

How did Nc1c(-c2cccc([N+](=O)[O-])c2)nc2ccccn12 do in these assays?
JMJD2A Tudor: inactive; G9a block: 79µM; BAZ2B inh: inconclusive; L3MBTL1 inh: inactive; HP1b chromo inh: inactive

What do the screens show for `CC(=O)Nc1nnc(-c2ccc(Cl)s2)o1`?
JMJD2A Tudor: inactive; G9a block: 14µM; BAZ2B inh: inactive; L3MBTL1 inh: inactive; HP1b chromo inh: inactive

How did O=C(NC(=S)Nc1ccccc1C(=O)O)c1cncc(Br)c1 do in these assays?
JMJD2A Tudor: inconclusive; G9a block: 2µM; BAZ2B inh: inactive; L3MBTL1 inh: inactive; HP1b chromo inh: inconclusive

Results for O=C1c2ccc([N+](=O)[O-])cc2C(=O)N1Cc1cccnc1 ?
JMJD2A Tudor: inactive; G9a block: inactive; BAZ2B inh: inactive; L3MBTL1 inh: inactive; HP1b chromo inh: inactive

How did CCOc1ccccc1N=Nc1c(C)[nH]n(-c2ccccc2)c1=O do in these assays?
JMJD2A Tudor: 44.7µM; BAZ2B inh: inconclusive; L3MBTL1 inh: inactive; HP1b chromo inh: inconclusive

What do the screens show for `CC1CCN(CCCCOc2ccccc2-c2ccccc2)CC1`?
JMJD2A Tudor: 4.47µM; G9a block: 12.6µM; BAZ2B inh: 79.4µM; L3MBTL1 inh: inactive; HP1b chromo inh: inconclusive

Results for O=C(CSc1ccc2nnc(-c3cccnc3)n2n1)NCc1ccco1 ?
JMJD2A Tudor: inactive; G9a block: 79µM; BAZ2B inh: inactive; HP1b chromo inh: inactive

What do the screens show for `COc1cccc(-c2ccc3ncnc(Nc4ccccc4)c3c2)c1`?
G9a block: inactive[0.501 µM]

What do the screens show for `Cc1cc(C)c2c(=O)c3c(oc2c1)C(=O)N(CCCOC(C)C)C3c1ccccc1F` (stereo unspecified)?
JMJD2A Tudor: inactive; G9a block: inactive; BAZ2B inh: inactive; HP1b chromo inh: inactive

What do the screens show for `Nc1c(C(=O)NC2CCCC2)c2nc3ccccc3nc2n1N`?
JMJD2A Tudor: inactive; G9a block: 50.1µM; BAZ2B inh: inactive; L3MBTL1 inh: inactive; HP1b chromo inh: inactive

What do the screens show for `COc1ccc(NC(=O)CSc2nc(-c3ccco3)nc3cc(=O)[nH]n23)cc1Cl`?
JMJD2A Tudor: 45µM; G9a block: inactive; BAZ2B inh: 79µM; HP1b chromo inh: inactive

Results for CCc1ccc(NC(=O)C(NS(=O)(=O)c2cccs2)C(C)C)cc1 (stereo unspecified) ?
JMJD2A Tudor: inactive; G9a block: inactive; BAZ2B inh: inactive; HP1b chromo inh: inactive

Results for COc1ccccc1/C=N/N1CCN(c2ccc(Cl)cc2)CC1 ?
JMJD2A Tudor: 39.8µM; G9a block: inactive[0.501 µM]; BAZ2B inh: 50.1µM; L3MBTL1 inh: inactive[2.29 µM]; HP1b chromo inh: inactive

Results for O=C(/C=C/c1ccccc1Cl)Nc1cccnc1 ?
JMJD2A Tudor: inactive; G9a block: inactive; BAZ2B inh: inactive; L3MBTL1 inh: inactive; HP1b chromo inh: inactive

How did Nc1ccc(C(=O)Nc2ccc(Nc3ccncc3)cc2)cc1 do in these assays?
JMJD2A Tudor: inactive; G9a block: inactive; BAZ2B inh: inactive; L3MBTL1 inh: inactive; HP1b chromo inh: inactive

Results for COc1cccc(Nc2nc(-c3sc(NC(=O)c4ccccc4)nc3C)cs2)c1 ?
JMJD2A Tudor: 79.4µM; G9a block: 50.1µM; BAZ2B inh: inconclusive; L3MBTL1 inh: inactive; HP1b chromo inh: inconclusive

How did Cc1ccc(CN(C(=O)COc2cccc([N+](=O)[O-])c2)c2ccccn2)cc1 do in these assays?
JMJD2A Tudor: inactive; G9a block: inactive; BAZ2B inh: inactive; HP1b chromo inh: inactive

Results for CC(O)c1cccc(N=Cc2ccc3ccccc3c2O)c1 (stereo unspecified) ?
JMJD2A Tudor: inconclusive; G9a block: 1.78µM; BAZ2B inh: inconclusive; L3MBTL1 inh: inactive; HP1b chromo inh: inactive

Results for Cc1ccc2c(c1)cc1c(=O)n(Cc3ccccc3Cl)nc(C)n12 ?
JMJD2A Tudor: inactive; G9a block: inactive; BAZ2B inh: inactive; HP1b chromo inh: inactive

How did COc1cccc(-c2nc(CS(=O)CC(=O)NCc3ccccc3Cl)c(C)o2)c1 (stereo unspecified) do in these assays?
JMJD2A Tudor: inactive; G9a block: 35µM; BAZ2B inh: inactive; HP1b chromo inh: inactive

How did Cc1cc(=O)[nH]c(N/N=C/c2c(C)nn(-c3ccccc3)c2C)n1 do in these assays?
JMJD2A Tudor: inactive; G9a block: 25µM; BAZ2B inh: inactive; L3MBTL1 inh: inactive; HP1b chromo inh: inactive

What do the screens show for `Cc1ccc(C(=O)OCC(=O)c2ccc(S(=O)(=O)N3CCCCC3)cc2)o1`?
JMJD2A Tudor: inconclusive; G9a block: 50µM; BAZ2B inh: inactive; L3MBTL1 inh: inactive; HP1b chromo inh: inactive

Screening results deposited in PubChem by National Center for Advancing Translational Sciences (NCATS).
